Data as given in PubChem BioAssay (NCATS).
Inconclusive results are not listed. Active and inactive are the calls of the source. Unless noted, calls come from the whole dose curve; as a rule, active = well fitted curve in the direction sought with a large enough effect; inconclusive = small, poorly fitted or top-dose-only effect, or another doubt; inactive = no such curve, though single readings can be large; an effect the other way counts as inactive or inconclusive.

What was measured:
[1] = target: Peptidyl-prolyl cis-trans isomerase NIMA-interacting 1 (Homo sapiens) (UniProt Q13526); assay: qHTS Validation Assay to Find Inhibitors of Pin1 (AID 504536; active = well fitted inhibition curve with a large enough effect in the polarisation, with a control signal flat, not every such curve was filed as active; the % refers to the polarisation)
Method in brief: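 Fluorescence polarization competition: compounds (titration) displace HiFluor-488-labeled Pin1-1b peptide from Pin1 (0.3 uM final) in pH 7.5 HEPES buffer with DTT, 10 min at room temperature; %Activity normalized to no-enzyme wells, curves fitted.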

[2] = target: Phosphoglycerate kinase, glycosomal (Trypanosoma brucei brucei) (UniProt P07378); assay: qHTS Validation Assay to Find Inhibitors of Phosphoglycerate Kinase (AID 504547)
Method in brief: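 Luminescence end-point (Kinase-Glo Plus, 10 min) after a 60 min room-temperature coupled reaction. GAPDH at 100nM final supplies 1,3-BPG to PGK. Buffer: 100mM TEA pH 7.6, 5mM MgCl2, 0.01% Tween-20. Wells lacking PGK served as controls.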

[3] = target: phosphoglycerate mutase (Leishmania major) (UniProt Q4Q090); assay: qHTS Validation Assay to Find Inhibitors of Phosphoglycerate Mutase (AID 504548);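 note: end-point luminescence from Kinase-GloPlus after the PGAM reaction; series mostly up to about 58 µM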
Method in brief: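 L. major PGAM (1.25nM final) was added to substrate buffer and pinned compound, incubated 45 minutes at room temperature, then Kinase-GloPlus added; luminescence read after 10 minutes. Buffer: 100 mM TEA pH 7.6, 5 mM MgCl2, 0.01% Tween-20.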

[4] = qHTS for Inhibitors of ATXN expression: Validation of Cytotoxic Assay (AID 588349)
Method in brief: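 Cytotoxicity counter-screen: HEK293 cells exposed to compound titrations, 72 hr, 37 degrees C. Read-out is intracellular ATP (CellTiter Glo luminescence) as a viability measure.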

[5] = qHTS for Inhibitors of ATXN expression: Validation (AID 588378); note: series mostly up to about 57 µM; nearly all actives have a fitted effect of over 75% in size
Method in brief: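 After a 2 h attachment and 24 h compound incubation, HEK293-ATXN2-FFLuc wells are read for fluorescence at 405 nm excitation/525 nm emission as a viability measure, then for Bright-Glo luminescence reflecting ATXN2 expression.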

[6] = target: Glutaminase kidney isoform, mitochondrial (Homo sapiens) (UniProt O94925); assay: qHTS for Inhibitors of Glutaminase (GLS): LOPAC Validation (AID 624146);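 note: glutamate product detected by oxidase and peroxidase coupled Amplex red fluorescence gain; series mostly up to about 46 µM; nearly all actives have a fitted effect of over 60% in size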
Method in brief: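 Compounds were pin-transferred onto hKGA, after which L-glutamine (1 mM solution) and a detection mix of glutamate oxidase, HRP and Amplex Red were added. Initial and 30 min RT fluorescence reads were collected.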

[7] = qHTS of Trypanosoma Brucei Inhibitors: LOPAC Validation (AID 624147)
Method in brief: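 Activity of T. brucei pyruvate kinase was followed by Kinase-Glo Plus luminescence after the enzyme reacted 45 min at room temperature with 130 uM ADP (final) and substrate. Test compounds were added before ADP at multiple concentrations.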

[8] = target: Glucagon-like peptide 1 receptor (Homo sapiens) (UniProt P43220); assay: qHTS of GLP-1 Receptor Agonists: LOPAC Validation (AID 624148);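 note: luminescence from a luciferase reporter switched on by cAMP; higher luminescence signal means agonism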
Method in brief: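 Agonism scored as increased luciferase luminescence driven by cAMP in HEK293 clones carrying GLP-1R. Cells settled 12 hours, received compound for 4-6 hr at 37 deg C, 5% CO2, and were read after 12 min detection reagent at RT.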

[9] = qHTS of Nrf2 Activators: LOPAC Validation (AID 624149)
Method in brief: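 AREc32_Fluc cells, 1000/well, OPTI-MEM + 5% FBS, o/n 37 deg C 5% CO2; compound pin-transfer, 24 hr 37 deg C; Steady-Glo 30 min RT, luminescence read.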

[10] = HTS Assay for Allosteric Antagonists of the Human D2 Dopamine Receptor: Hit Validation in HTRF (AID 624455)
Method in brief: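 HTRF read-out; cells stably expressing D1 receptor; hits scored for inhibition of D1-mediated response. Primary screen: calcium flux, force-coupled inducible Hek293 Trex D2 line, antagonism vs EC80 dopamine.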

[11] = target: Arylsulfatase A (Homo sapiens) (UniProt P15289); assay: qHTS screen for enhancers of Arylsulfatase A (ASA1): LOPAC Validation Assay (AID 720538)
Method in brief: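 Cell-based enhancement test: residual ASA activity in SV40-transformed I179S patient fibroblasts is measured by pNCS turnover (0.5mM final, 14h, room temperature) following 48h compound incubation; higher fluorescence indicates activation.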

[12] = qHTS for compounds that reverse cellular toxicity of Amyloid beta (A-beta) peptide in yeast: LOPAC Validation Assay (AID 720559)
Method in brief: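 Here, A-beta-toxic yeast grow with test compounds at 30 C for 48 hr before optical density at 600 nm is recorded; data are normalized against DMSO and the FeCl3-clioquinol control.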

[13] = qHTS for Activators of Parkin Expression: LOPAC Validation Assay (NLuc Reporter) (AID 720572)
Method in brief: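 Compound effects on Parkin promoter activity were measured as NanoLuc luminescence after 24 h at 37 C. The neuronal reporter line also carried FLuc, which was read first. LOPAC compounds were tested at 7 concentrations, with normalization to DMSO (0%) and positive control (100%).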

[14] = qHTS for Activators of Parkin Expression: LOPAC Validation Assay (FLuc Reporter) (AID 720573)
Method in brief: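 Readout is FLuc luminescence from neuronal reporter cells (Parkin promoter, FLuc plus NLuc) after 24 h compound exposure in dose response. Values normalized to neutral DMSO and positive-control compounds.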

[15] = target: T1, Hexokinase-4 (Homo sapiens) + Glucokinase regulatory protein (Homo sapiens) (UniProt P35557+Q14397); assay: qHTS assay for inhibitors of recombinant human GCK-GKRP interaction: ADP-Glo assay (AID 743206)
Method in brief: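 Pin-transferred compounds meet a 15 nM GST-GCK/15 nM FLAG-GKRP/2 uM S6P mix (dispense concentrations). ATP is then added to 0.4 mM final with 5 mM glucose, and the reaction runs 60 min at room temperature. ADP is quantified luminescently.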

[16] = target: T1, Hexokinase-4 (Homo sapiens) + Glucokinase regulatory protein (Homo sapiens); assay: qHTS assay for inhibitors of recombinant human GCK-GKRP interaction: HTRF assay (AID 743207)
Method in brief: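 Titration screening format: recombinant GST-GCK and FLAG-GKRP at 5 nM, S6P at 2 uM, labelled anti-tag antibodies, 60 min at RT, dual-wavelength HTRF readout.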

[17] = Natriuretic polypeptide receptor (hNpr1) antagonism - Pilot counterscreen GloSensor control cell line (AID 1347045; calls by dose curve; note: series mostly up to about 38 µM)
Method in brief: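 HEK293 cGMP-sensor cells; 2% GloSensor reagent 2 h RT; LOPAC compounds in 1:5 titrations 30-50 min; 50 uM SNP 20 min; luminescence pre-read and post-read.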

[18] = target: Atrial natriuretic peptide receptor 1 (Homo sapiens) (UniProt P16066); assay: Natriuretic polypeptide receptor (hNpr1) antagonism - Pilot screen (AID 1347049; calls by dose curve;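 note: HEK293 cells with hNpr1 and GloSensor cGMP luciferase stimulated by 0.1 nM hNppA; agonist-evoked cGMP luminescence read 20 min after hNppA addition; series mostly up to about 58 µM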)
Method in brief: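 Receptor antagonism read as cGMP-dependent luminescence in hNpr1/pGS-40F HEK293 cells: pre-read after 30 min compound exposure, post-read 20 min after hNppA agonist at 0.1 nM final, all at room temperature, protected from light; A-71915 titration as control.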

[19] = target: Atrial natriuretic peptide receptor 2 (Homo sapiens) (UniProt P20594); assay: Natriuretic polypeptide receptor (hNpr2) antagonism - Pilot subtype selectivity assay (AID 1347050; calls by dose curve)
Method in brief: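 Antagonist mode: compounds (LOPAC1280, seven 1:5 dilutions) added 30 min before 1 nM hNppC stimulation of hNpr2-HEK293 cGMP-sensor cells; luminescence read before and 20 min after agonist at ambient temperature.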

[20] = target: T2, Tyrosine-protein phosphatase non-receptor type substrate 1 (Homo sapiens) + Leukocyte surface antigen CD47 (Homo sapiens) (UniProt P78324+Q08722); assay: CD47-SIRPalpha protein protein interaction - LANCE assay qHTS validation (AID 1347057; active = well fitted curve in the direction sought with a large enough effect in the signal ratio, with a control signal flat, not every such curve was filed as active; the % refers to the signal ratio; note: series mostly up to about 38 µM)
Method in brief: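 Inhibition of soluble CD47/SIRPalpha ectodomain association by titrated compounds, measured as 665/615 nm time-resolved FRET ratio after sequential 30 min room-temperature incubations.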

[21] = target: T2, Tyrosine-protein phosphatase non-receptor type substrate 1 (Homo sapiens) + Leukocyte surface antigen CD47 (Homo sapiens); assay: CD47-SIRPalpha protein protein interaction - HTRF assay qHTS validation (AID 1347058; active = well fitted curve in the direction sought with a large enough effect in the signal ratio, not every such curve was filed as active; the % refers to the signal ratio; note: series mostly up to about 38 µM)
Method in brief: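 Soluble extracellular domains (6His-CD47, Avi-tag-biotinylated SIRPalpha) in PBS pH 7.4 with 0.05% IGEPAL CA-630. Compounds were preincubated 30 min at RT with CD47 and anti-His-Eu, then SIRPalpha and SAV-XL665 were added. TR-FRET 665/615 ratio.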

[22] = target: T2, Tyrosine-protein phosphatase non-receptor type substrate 1 (Homo sapiens) + Leukocyte surface antigen CD47 (Homo sapiens); assay: CD47-SIRPalpha protein protein interaction - Alpha assay qHTS validation (AID 1347059);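 note: bead proximity luminescence from CD47 binding SIRPalpha after compound preincubation with SIRPalpha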
Method in brief: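 AlphaScreen signal between CD47-His (12.5 nM) and biotin-SIRPalpha (25 nM) soluble extracellular domains, bead-captured via Ni-NTA and streptavidin. Compounds, in 7-point titrations, met SIRPalpha 30 min before CD47; PBS pH 7.4 with 0.05% IGEPAL.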

[23] = target: Parathyroid hormone/parathyroid hormone-related peptide receptor (Homo sapiens) (UniProt Q03431); assay: qHTS for PTHR1 Agonists: Optimization Screen against the NCGC LOPAC library (AID 1347079);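 note: GloSensor cAMP luminescence in HEK-293 GP2 cells expressing human PTHR1 with IBMX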
Method in brief: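 Signal increase flags agonism. GP2 cells, derived from HEK-293, express human PTHR1 and a GloSensor cAMP construct.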

[24] = system: Zika virus NS2B-NS3 protease (unlinked); assay: Optimization of GU AMC qHTS for Zika virus inhibitors: Unlinked NS2B-NS3 protease assay (AID 1347151); note: series mostly up to about 52 µM; nearly all actives have a fitted effect of over 80% in size
Method in brief: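 In this qHTS, compounds acted on 25 nM unlinked Zika NS2B–NS3 in pH 8.0 Tris/Tween buffer. Cleavage of an AMC peptide ran 15 min at room temperature, to about 20% conversion.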

[25] = target: Lysine-specific demethylase 5B (Homo sapiens) (UniProt Q9UGL1); assay: Optimization screen for KDM5B Histone Demethylases FDH coupled qHTS against the LOPAC library (AID 1347166)
Method in brief: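 KDM5BDeltaAP (200nM final) in 50mM HEPES pH 7.5, 0.01% Tween-20 was preincubated with compound for 10 min at room temperature. A substrate mix of 12.5uM H3K4Me3, 25uM a-ketoglutarate, ascorbate, Fe2+, NAD+ and formaldehyde dehydrogenase was then added. NADH fluorescence (340/450 nm) was read initially and after 30 min.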

[26] = qHTS to identify inhibitors of the type 1 interferon - major histocompatibility complex class I in skeletal muscle: primary screen against the NCATS LOPAC collection (AID 1347405);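 note: human myoblasts with HiBiT tag on endogenous HLA-B stimulated by IFN-beta; lytic HiBiT luminescence reporting HLA-B protein level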
Method in brief: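 HLA-B HiBiT myoblasts, IFN-b 4 ng/ml, dexamethasone-free medium; compounds 7-pt 1:4.3 titration, top 46 uM final; 24 h at 37 C; Nano-Glo HiBiT lytic reagent, 10 min RT, luminescence.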

[27] = Validation qHTS assay for inhibitors of Activation Induced Cytidine Deaminase (AID): UDG Counterscreen signal (AID 1347427)
Method in brief: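 Fluorescence at 560 nm excitation, 665 nm emission reports UDG signal after 250 mM NaOH (2x) addition and 30 min. Enzymes (AID 1 uM, UDG 2 U/mL, at 4/3x) preincubated 10 min with compound, then 4 h with 4x 250 nM DJC20/DJC23 substrate at room temperature.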

[28] = target: Single-stranded DNA cytosine deaminase (Homo sapiens) (UniProt Q9GZX7); assay: Validation qHTS assay for inhibitors of Activation Induced Cytidine Deaminase (AID): AID signal (AID 1347429)
Method in brief: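 AID+UDG coupled FRET deamination; cpds up to 114 uM final; DJC20/DJC23 substrate, 4 hr RT; NaOH stop, 30 min RT; read Ex 540/Em 590.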

[29] = target: Calcium and integrin-binding protein 1 (Homo sapiens) (UniProt Q99828); assay: Validation qHTS for Identification of Calcium Integrin Binding protein 1 (CIB1) Competitor (AID 1508618)
Method in brief: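 CIB1-GST (1 uM final) incubated 15 min at room temperature with compounds (up to 114 uM), then FITC-labelled alphaIIb peptide (100 nM) added. FP read (Ex 480/Em 540) after 15 min, pH 7.4 buffer containing 5 mM CaCl2.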

Papain (Carica papaya) = Papain (Carica papaya) (UniProt P00784); assay: Primary qHTS assay for inhibitors of the protease papain (AID 1645873);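 note: papain turnover of Z-FR-AMC read as the AMC fluorescence gain over 10 min; series mostly up to about 50 µM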
[30] = target: Metallo-beta-lactamase type 2 (Klebsiella pneumoniae) (UniProt C7C422); assay: qHTS to identify inhibitors of the New Delhi Metallo-beta-lactamase (NDM): assay validation screen against the NCATS LOPAC Collection (AID 1794843); note: series mostly up to about 38 µM
Method in brief: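 Absorbance at 485 nm from nitrocefin turnover (50 uM solution added), read at plateau, gives the read-out. Compounds in DMSO were incubated first with 2 nM final NDM-1 in pH 7.0 HEPES buffer containing 1 uM ZnSO4 and 0.01% Tween20.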

[31] = target: Glutathione peroxidase 1 (Homo sapiens) (UniProt P07203); assay: Primary qHTS Assay for Inhibitors of Recombinant Selenoprotein Glutathione Peroxidase 1 (GPX1) (AID 1845191); note: nearly all actives have a fitted effect of over 65% in size
Method in brief: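 NADPH consumption tracked by fluorescence at 340/450 nm between t=0 and t=15 min, room temperature. Final mix: 10 nM GPX1, 100 nM glutathione reductase, 1 mM GSH, 0.5 mM NADPH, 0.5 mM cumene hydroperoxide, 0.01% BSA; 30 min compound–enzyme preincubation.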

[32] = target: Phospholipid hydroperoxide glutathione peroxidase GPX4 (Homo sapiens) (UniProt P36969); assay: Primary qHTS Assay for Inhibitors of Recombinant Selenoprotein Glutathione Peroxidase 4 (GPX4) (AID 1845192); details: outcome: dose series up to 50 µM unless noted; note: nearly all actives have a fitted effect of over 65% in size
Method in brief: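 NADPH consumption followed by fluorescence at 340/450 nm, t=0 and after 15 min at room temperature. Reaction started with cumene hydroperoxide (0.5 mM final) after 30 min compound–GPX4 preincubation; final 200 nM GPX4, 100 nM GR, 1 mM GSH, 0.5 mM NADPH.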

Measured: Potency

T2 sequence (P78324 whole entry, looked up, the tested form may be a part): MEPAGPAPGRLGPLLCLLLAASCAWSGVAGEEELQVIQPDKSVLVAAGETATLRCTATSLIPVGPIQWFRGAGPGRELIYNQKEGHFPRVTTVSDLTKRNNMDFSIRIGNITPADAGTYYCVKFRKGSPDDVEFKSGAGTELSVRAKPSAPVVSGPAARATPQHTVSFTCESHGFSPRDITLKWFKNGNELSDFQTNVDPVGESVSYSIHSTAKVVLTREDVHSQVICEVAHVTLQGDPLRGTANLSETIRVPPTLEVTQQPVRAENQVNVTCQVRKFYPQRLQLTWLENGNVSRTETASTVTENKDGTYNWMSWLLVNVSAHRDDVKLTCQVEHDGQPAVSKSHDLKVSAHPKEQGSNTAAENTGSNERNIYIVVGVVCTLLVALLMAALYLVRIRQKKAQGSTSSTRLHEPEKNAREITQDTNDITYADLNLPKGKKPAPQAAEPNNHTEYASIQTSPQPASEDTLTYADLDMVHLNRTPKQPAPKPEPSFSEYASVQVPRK
T2 sequence (Q08722 whole entry, looked up, the tested form may be a part): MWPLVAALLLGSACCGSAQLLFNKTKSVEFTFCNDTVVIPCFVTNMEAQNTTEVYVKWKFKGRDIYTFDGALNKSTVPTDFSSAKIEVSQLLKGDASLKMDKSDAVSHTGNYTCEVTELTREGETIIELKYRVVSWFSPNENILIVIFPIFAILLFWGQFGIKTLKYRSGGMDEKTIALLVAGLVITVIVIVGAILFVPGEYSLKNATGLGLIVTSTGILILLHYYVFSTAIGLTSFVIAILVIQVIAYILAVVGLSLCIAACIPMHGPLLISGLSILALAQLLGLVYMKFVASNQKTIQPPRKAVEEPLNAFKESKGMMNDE
T1 sequence (P35557 whole entry, looked up): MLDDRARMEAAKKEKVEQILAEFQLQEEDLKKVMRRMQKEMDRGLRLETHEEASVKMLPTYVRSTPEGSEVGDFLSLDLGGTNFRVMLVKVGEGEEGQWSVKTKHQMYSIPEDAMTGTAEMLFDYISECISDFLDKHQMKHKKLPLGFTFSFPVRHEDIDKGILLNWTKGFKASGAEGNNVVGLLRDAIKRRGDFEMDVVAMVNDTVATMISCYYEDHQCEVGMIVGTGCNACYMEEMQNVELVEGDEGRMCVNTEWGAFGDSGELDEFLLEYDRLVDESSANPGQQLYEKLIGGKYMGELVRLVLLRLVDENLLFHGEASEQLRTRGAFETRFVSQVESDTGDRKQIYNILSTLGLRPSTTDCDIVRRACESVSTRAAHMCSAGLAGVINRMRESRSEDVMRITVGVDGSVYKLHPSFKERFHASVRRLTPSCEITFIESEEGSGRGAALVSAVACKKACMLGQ
T1 sequence (Q14397 whole entry, looked up): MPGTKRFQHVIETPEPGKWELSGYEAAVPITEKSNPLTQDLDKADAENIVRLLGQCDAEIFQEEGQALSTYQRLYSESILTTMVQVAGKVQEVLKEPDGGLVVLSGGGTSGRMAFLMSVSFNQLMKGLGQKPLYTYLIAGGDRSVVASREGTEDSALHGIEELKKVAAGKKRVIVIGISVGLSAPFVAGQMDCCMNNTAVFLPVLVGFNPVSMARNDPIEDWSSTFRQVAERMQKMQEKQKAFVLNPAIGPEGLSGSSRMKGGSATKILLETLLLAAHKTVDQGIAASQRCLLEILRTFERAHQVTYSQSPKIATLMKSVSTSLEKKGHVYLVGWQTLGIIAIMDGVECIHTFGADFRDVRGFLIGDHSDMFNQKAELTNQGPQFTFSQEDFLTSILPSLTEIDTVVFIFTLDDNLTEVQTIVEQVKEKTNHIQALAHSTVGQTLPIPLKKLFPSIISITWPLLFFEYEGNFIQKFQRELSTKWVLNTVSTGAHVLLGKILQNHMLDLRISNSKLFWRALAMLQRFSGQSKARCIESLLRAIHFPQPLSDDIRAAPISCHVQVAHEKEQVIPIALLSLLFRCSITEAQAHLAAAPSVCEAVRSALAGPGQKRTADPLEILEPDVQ
Parathyroid hormone/parathyroid hormone-related peptide receptor (Homo sapiens), sequence (Q03431 whole entry, looked up): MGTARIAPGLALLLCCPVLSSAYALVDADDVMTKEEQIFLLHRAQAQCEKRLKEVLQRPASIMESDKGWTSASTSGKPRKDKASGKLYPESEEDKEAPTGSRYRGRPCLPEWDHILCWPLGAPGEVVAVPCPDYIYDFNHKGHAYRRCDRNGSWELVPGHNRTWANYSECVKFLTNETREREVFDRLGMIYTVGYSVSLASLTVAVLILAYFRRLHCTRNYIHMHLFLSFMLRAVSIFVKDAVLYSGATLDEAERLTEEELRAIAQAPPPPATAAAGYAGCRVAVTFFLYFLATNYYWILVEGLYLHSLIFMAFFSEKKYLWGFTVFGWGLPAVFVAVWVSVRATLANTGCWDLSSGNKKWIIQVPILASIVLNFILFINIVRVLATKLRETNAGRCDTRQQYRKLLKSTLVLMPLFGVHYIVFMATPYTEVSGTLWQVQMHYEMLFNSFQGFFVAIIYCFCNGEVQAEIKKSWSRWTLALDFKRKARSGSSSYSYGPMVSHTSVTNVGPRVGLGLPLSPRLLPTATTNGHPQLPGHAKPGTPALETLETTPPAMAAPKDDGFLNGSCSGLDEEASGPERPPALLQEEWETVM
Lysine-specific demethylase 5B (Homo sapiens), sequence (Q9UGL1 whole entry, looked up): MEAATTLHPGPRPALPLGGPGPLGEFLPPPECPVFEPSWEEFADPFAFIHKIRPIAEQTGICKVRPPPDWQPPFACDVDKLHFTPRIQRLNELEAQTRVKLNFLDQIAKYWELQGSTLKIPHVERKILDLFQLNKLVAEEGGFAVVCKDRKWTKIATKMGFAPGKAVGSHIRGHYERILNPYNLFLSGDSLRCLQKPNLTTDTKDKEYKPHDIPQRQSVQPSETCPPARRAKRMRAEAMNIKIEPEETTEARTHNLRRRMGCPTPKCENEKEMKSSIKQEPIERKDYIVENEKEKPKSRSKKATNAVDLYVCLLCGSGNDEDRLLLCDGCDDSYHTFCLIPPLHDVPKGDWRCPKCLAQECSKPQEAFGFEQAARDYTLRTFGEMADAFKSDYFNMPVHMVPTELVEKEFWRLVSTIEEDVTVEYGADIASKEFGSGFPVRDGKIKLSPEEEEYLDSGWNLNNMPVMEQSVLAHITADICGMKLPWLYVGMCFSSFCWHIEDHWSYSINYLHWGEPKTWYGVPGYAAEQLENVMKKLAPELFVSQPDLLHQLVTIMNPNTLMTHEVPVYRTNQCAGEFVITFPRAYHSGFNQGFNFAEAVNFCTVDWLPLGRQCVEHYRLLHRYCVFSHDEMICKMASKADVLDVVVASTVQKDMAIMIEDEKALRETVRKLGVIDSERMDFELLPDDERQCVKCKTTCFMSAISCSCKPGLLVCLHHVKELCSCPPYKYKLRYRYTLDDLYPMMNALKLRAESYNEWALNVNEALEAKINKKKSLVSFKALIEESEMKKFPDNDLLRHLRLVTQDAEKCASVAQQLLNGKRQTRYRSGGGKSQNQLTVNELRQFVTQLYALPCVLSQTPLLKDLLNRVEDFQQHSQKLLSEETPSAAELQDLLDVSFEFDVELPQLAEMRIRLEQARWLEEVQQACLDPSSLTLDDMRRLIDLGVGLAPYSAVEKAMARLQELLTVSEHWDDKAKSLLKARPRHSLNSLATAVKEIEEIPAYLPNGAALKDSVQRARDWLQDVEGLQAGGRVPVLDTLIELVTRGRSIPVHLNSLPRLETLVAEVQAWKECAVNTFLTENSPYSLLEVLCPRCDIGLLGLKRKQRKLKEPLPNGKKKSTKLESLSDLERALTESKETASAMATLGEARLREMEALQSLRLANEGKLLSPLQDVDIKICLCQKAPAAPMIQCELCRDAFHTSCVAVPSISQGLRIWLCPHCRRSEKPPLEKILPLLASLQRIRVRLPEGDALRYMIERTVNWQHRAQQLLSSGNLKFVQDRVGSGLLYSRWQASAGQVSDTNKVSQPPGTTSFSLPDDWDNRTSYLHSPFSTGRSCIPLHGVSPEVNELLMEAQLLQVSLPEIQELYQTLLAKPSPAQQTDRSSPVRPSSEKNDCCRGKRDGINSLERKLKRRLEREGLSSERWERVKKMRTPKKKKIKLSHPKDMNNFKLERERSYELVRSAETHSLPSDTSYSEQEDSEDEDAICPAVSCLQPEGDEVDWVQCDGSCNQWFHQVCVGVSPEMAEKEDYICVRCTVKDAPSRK
Phosphoglycerate kinase, glycosomal (Trypanosoma brucei brucei), sequence (P07378 whole entry, looked up): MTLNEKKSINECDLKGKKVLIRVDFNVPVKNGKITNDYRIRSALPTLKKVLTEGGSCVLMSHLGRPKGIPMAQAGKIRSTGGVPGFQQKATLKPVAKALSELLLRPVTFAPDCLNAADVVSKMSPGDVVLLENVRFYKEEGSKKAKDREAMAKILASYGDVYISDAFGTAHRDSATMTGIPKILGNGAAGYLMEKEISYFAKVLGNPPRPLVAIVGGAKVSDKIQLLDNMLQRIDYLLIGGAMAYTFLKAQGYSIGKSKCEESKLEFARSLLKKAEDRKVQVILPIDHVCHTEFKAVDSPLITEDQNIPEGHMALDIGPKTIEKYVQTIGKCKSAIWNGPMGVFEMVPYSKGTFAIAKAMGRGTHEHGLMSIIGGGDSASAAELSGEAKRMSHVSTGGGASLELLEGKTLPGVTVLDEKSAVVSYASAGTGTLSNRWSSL
Glutathione peroxidase 1 (Homo sapiens), sequence (P07203 whole entry, looked up): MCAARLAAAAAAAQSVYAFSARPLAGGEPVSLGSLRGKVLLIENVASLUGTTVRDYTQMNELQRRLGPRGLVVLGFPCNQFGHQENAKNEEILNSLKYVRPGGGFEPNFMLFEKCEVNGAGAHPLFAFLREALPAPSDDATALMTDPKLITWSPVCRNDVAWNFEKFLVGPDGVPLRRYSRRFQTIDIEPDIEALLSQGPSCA
Phospholipid hydroperoxide glutathione peroxidase GPX4 (Homo sapiens), sequence (P36969 whole entry, looked up): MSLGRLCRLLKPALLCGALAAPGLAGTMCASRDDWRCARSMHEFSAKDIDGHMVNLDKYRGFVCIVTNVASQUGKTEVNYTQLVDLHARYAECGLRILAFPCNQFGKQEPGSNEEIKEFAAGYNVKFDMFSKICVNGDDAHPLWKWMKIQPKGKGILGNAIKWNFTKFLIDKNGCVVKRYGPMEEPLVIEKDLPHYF

CC[N+](CC)(CC)CC
inactive: [1] | [2] | [3] | [4] | [5] | [6] | [7] | [8] | [9] | [10] | [11] | [12] | [13] | [14] | [15] | [16] | [17] | [18] | [19] | [20] | [21] | [22] | [23] | [24] | [25] | [26] | [27] | [28] | [29] | Papain (Carica papaya) | [30] | [31] | [32]
